# Test results taken from the supplement of paper PMC12645437, “Orthogonal IMiD-Degron Pairs Induce Selective Protein Degradation in Cells” (ACS Chemical Biology, 2025).
# Over roughly 8,300 sequences, “log2 fold change of degron read counts, EGFP-low vs EGFP+ sorted cells (limma voom), compound-induced degradation” has its median near -1.1; the highest 2% begin near 3.2. The sample holds the highest values, similar sequences and a random draw of the others, so the mix is not that of the screen.
# T1: CRBN, Q96SW2
# T1 chain: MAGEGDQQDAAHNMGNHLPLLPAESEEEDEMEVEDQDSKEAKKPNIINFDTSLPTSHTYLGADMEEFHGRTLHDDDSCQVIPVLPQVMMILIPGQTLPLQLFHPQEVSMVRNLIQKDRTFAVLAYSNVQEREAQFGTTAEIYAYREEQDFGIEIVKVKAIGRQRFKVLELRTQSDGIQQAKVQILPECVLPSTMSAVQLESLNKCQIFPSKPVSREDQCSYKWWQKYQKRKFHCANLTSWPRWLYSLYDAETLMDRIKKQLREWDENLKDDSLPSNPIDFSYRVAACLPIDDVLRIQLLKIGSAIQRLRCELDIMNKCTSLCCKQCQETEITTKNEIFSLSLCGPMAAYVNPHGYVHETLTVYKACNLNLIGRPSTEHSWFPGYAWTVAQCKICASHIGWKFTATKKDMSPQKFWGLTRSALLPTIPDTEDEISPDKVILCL
# B1: 46F_47D_49N_50V_52G_53A_54M_55F_67L_, Q9UKT9 (peptide)
# chain: FDCNVCGAMFTQKGNLLRHIKL
# B2: 46F_47E_49P_50Q_52G_53A_54K_55F_67L_, Q9UKT9 (peptide)
# chain: FECPQCGAKFTQKGNLLRHIKL
# B3: 46F_47W_49D_50I_52G_53A_54L_55F_67L_, Q9UKT9 (peptide)
# chain: FWCDICGALFTQKGNLLRHIKL
# B4: 46F_47N_49P_50I_52G_53A_54G_55F_67L_, Q9UKT9 (peptide)
# chain: FNCPICGAGFTQKGNLLRHIKL
# B5: 46L_47V_49E_50I_52G_53F_54F_55C_67L_, Q9UKT9 (peptide)
# chain: LVCEICGFFCTQKGNLLRHIKL
# B6: 46F_47S_49P_50I_52G_53A_54C_55F_67L_, Q9UKT9 (peptide)
# chain: FSCPICGACFTQKGNLLRHIKL
# B7: 46F_47V_49P_50I_52G_53A_54C_55F_67L_, Q9UKT9 (peptide)
# chain: FVCPICGACFTQKGNLLRHIKL
# B8: 46F_47Y_49P_50I_52G_53A_54C_55F_67L_, Q9UKT9 (peptide)
# chain: FYCPICGACFTQKGNLLRHIKL
# B9: 46F_47A_49P_50I_52G_53A_54C_55F_67L_, Q9UKT9 (peptide)
# chain: FACPICGACFTQKGNLLRHIKL
# B10: 46F_47Q_49P_50I_52G_53A_54C_55F_67L_, Q9UKT9 (peptide)
# chain: FQCPICGACFTQKGNLLRHIKL
# B11: 46F_47W_49P_50I_52G_53A_54C_55F_67L_, Q9UKT9 (peptide)
# chain: FWCPICGACFTQKGNLLRHIKL
# B12: 46F_47N_49P_50I_52G_53A_54C_55F_67L_, Q9UKT9 (peptide)
# chain: FNCPICGACFTQKGNLLRHIKL
# B13: 46F_47C_49P_50I_52G_53A_54C_55F_67L_, Q9UKT9 (peptide)
# chain: FCCPICGACFTQKGNLLRHIKL
# B14: 46F_47L_49P_50I_52G_53A_54C_55F_67L_, Q9UKT9 (peptide)
# chain: FLCPICGACFTQKGNLLRHIKL
# B15: 46F_47I_49P_50I_52G_53A_54C_55F_67L_, Q9UKT9 (peptide)
# chain: FICPICGACFTQKGNLLRHIKL
# B16: 46F_47M_49P_50I_52G_53A_54C_55F_67L_, Q9UKT9 (peptide)
# chain: FMCPICGACFTQKGNLLRHIKL
# B17: 46F_47D_49P_50I_52G_53A_54C_55F_67L_, Q9UKT9 (peptide)
# chain: FDCPICGACFTQKGNLLRHIKL
# B18: 46F_47D_49D_50Q_52G_53A_54E_55F_67L_, Q9UKT9 (peptide)
# chain: FDCDQCGAEFTQKGNLLRHIKL
# B19: 46F_47V_49E_50V_52G_53A_54F_55F_67L_, Q9UKT9 (peptide)
# chain: FVCEVCGAFFTQKGNLLRHIKL
# B20: 46F_47D_49P_50Q_52G_53A_54M_55F_67L_, Q9UKT9 (peptide)
# chain: FDCPQCGAMFTQKGNLLRHIKL
# B21: 46F_47F_49N_50Q_52G_53R_54S_55F_67L_, Q9UKT9 (peptide)
# chain: FFCNQCGRSFTQKGNLLRHIKL
# B22: 46F_47Y_49D_50Q_52G_53A_54E_55F_67L_, Q9UKT9 (peptide)
# chain: FYCDQCGAEFTQKGNLLRHIKL
# B23: 46F_47N_49P_50I_52G_53H_54A_55F_67L_, Q9UKT9 (peptide)
# chain: FNCPICGHAFTQKGNLLRHIKL
# B24: 46F_47W_49P_50I_52G_53A_54E_55F_67L_, Q9UKT9 (peptide)
# chain: FWCPICGAEFTQKGNLLRHIKL
# B25: 46F_47D_49N_50Q_52G_53H_54A_55F_67L_, Q9UKT9 (peptide)
# chain: FDCNQCGHAFTQKGNLLRHIKL
# B26: 46F_47K_49D_50I_52G_53A_54E_55F_67L_, Q9UKT9 (peptide)
# chain: FKCDICGAEFTQKGNLLRHIKL
# B27: 46F_47K_49S_50V_52G_53H_54V_55F_67L_, Q9UKT9 (peptide)
# chain: FKCSVCGHVFTQKGNLLRHIKL
# B28: 46F_47W_49E_50Q_52G_53A_54Q_55F_67L_, Q9UKT9 (peptide)
# chain: FWCEQCGAQFTQKGNLLRHIKL
# Target: T1, CRBN, Q96SW2
# Assay: log2 fold change of degron read counts, EGFP-low vs EGFP+ sorted cells (limma voom), compound-induced degradation; higher = more compound-induced degradation of the degron-EGFP fusion; degrons are variants of IKZF1/3 zinc finger 2; compound dose not given here
# Details: Jurkat, 18 h
# Method: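 Pooled library of 8380 IKZF3 ZF2 degron mutants (positions 146-167 varied within the IKZF3 130-189 degron; only the varied core is printed, flanks not printed) fused to EGFP with IRES-mCherry, lentivirally expressed in Jurkat cells. mCherry+ cells were treated with one IMiD compound for 18 h (dose not stated) and FACS-sorted into EGFP-low and EGFP+ populations. Degron sequences were counted by NGS, and log2FC (EGFP-low vs EGFP+) was estimated by limma voom over 3 biological replicates.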
# [1] = compound: compound 19 (5-tert-butyl-thalidomide)
# [2] = compound: compound 22 (5-morpholino-thalidomide)
# [3] = compound: compound 33 (diphenyl IMiD analogue)
# 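Further: pooled lentiviral library of zinc finger degron-EGFP fusions in mCherry-positive Jurkat cells, FACS-sorted after compound exposure, with degron abundance counted by next-generation sequencing.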
Sequence,log2 fold change of degron read counts [1],log2 fold change of degron read counts [2],log2 fold change of degron read counts [3],log2 fold change of degron read counts (compound: thalidomide)
B1,-2.41,-2.06,-1.24,-0.963
B2,-1.95,-2.7,-2.13,0.127
B3,2.43,2.23,0.921,-1.11
B4,2.9,0.718,0.577,0.35
B5,0.178,0.388,0.876,1.42
B6,2.84,2.22,2.64,1.47
B7,0.0061,2.13,2.08,2.38
B8,3.5,3.63,2.59,1.59
B9,3.48,2.09,1.78,1.06
B10,0.828,3.06,2.53,3.77
B11,3.58,3.31,2.4,1.46
B12,2.34,1.06,1.37,0.843
B13,2.52,2.23,2.82,2.11
B14,0.664,-0.175,1.79,1.62
B15,-0.628,2.02,1.94,2.17
B16,-0.174,0.429,2.49,1.41
B17,1.96,0.401,2.22,2.13
B18,-3.44,-3.7,-3.04,-3.25
B19,-0.979,-0.472,1.09,0.698
B20,-2.55,-2.86,-1.76,-1.75
B21,-2.31,-2.35,-2.54,-2.53
B22,-1.15,-2.26,-1.96,-3.08
B23,-1.92,-2.91,-2.41,-1.74
B24,2.47,2.5,1.96,0.113
B25,-2.71,-2.67,-2.47,-2.94
B26,-3.02,-3.75,-4.07,-2.58
B27,-3.06,-3.01,-3.11,-3.07
B28,0.92,2.94,0.838,-0.633
